ADAM17 inh: ADAM17 inhibition, QFRET primary screen; 370,000 tested, 0.83% active; inhibition, % at 6.95 µM; recombinant ADAM17, EDANS/DABCYL FRET peptide cleavage;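 active = inhibition above the mean of compounds lying between control limits plus 3 SD, set per campaign, cut at about 8.5% in these data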;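 note: 0% = DMSO-only wells as the low control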
rCAG binder: r(CAG) repeat RNA binding; TO-PRO-1 dye displacement fluorescence; inhibition, % at 3 µM; 370,000 tested, 1.3% active; AID 651821;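 active = inhibition above the plate cutoff, the mean of all test compounds on that plate plus 3 SD, cut at about 35% in these data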;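 note: 0% = DMSO alone and 100% = 100 µM mitoxantrone as full dye displacement; higher means more dye released from RNA so lower well fluorescence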
MPTP block: blocks calcium-induced mitochondrial swelling; isolated mouse mitochondria, Ca2+ swelling absorbance, 30 min; inhibition, % at 10 µM; 360,000 tested, 1.4% active; AID 602449;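 active = inhibition of 50% or more, scaled per plate between neutral and stimulator controls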;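 note: 0% = DMSO wells given calcium and 100% = 1 mM EGTA wells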
ADAM10 inh: inhibits human ADAM10; O14672; recombinant ADAM10, EDANS/DABCYL FRET peptide cleavage, 3 h; inhibition, % at 7 µM; 370,000 tested, 0.62% active; AID 720582;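 active = inhibition above a per-campaign cutoff equal to the mean of compounds falling between control-based bounds plus 3 SD, cut at about 20% in these data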;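 note: 0% = DMSO wells while the 100% control is not disclosed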
DSG3 Ab inh: human desmoglein-3 autoantibody binding inhibition; 310,000 tested, 0.48% active; binding (percent of control), % at 10 µM; DSG3-coupled beads, scFv-anti-DSG3-GFP binding, flow cytometry; hits give low values;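 active = binding more than 3 SD below its plate's average and above zero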;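 note: hits lower antibody fragment binding to DSG3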
KLK7 zymogen act: proKLK7 (human) activation, primary screen; P49862; purified proKLK7, EDANS-DABCYL substrate fluorescence; 100% is mature enzyme control, 0% vehicle; activation, % at 7 µM; 370,000 tested, 0.9% active; AID 652039;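 active = activation above the mean of all tested compounds plus 3 SD, computed per campaign excluding outliers beyond control limits, cut at about 13% in these data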
Target sequence (P49862 whole entry, looked up): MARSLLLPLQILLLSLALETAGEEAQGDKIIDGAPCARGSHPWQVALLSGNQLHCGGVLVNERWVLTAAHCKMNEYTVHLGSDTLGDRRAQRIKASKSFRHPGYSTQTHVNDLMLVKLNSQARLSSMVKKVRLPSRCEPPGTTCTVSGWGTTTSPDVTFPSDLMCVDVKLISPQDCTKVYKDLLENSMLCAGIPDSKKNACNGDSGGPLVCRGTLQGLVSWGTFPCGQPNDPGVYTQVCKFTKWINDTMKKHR
rCAG binder conf: r(CAG) RNA repeat binding, confirmation; shares compounds with rCAG binder; TO-PRO-1 dye displacement fluorescence; inhibition, % at 3 µM; 4,300 tested, 70% active; AID 652065;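 active = inhibition above a per-plate cutoff, the mean inhibition of sample wells plus 3 SD, cut at about 35% in these data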;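 note: loss of TO-PRO-1 fluorescence as compound displaces dye from 1x1 AA loop RNA; 0% = DMSO only wells and 100% = 100 µM mitoxantrone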
DNA CAG counter: disrupts DNA CAG TO-PRO-1 complex, flagging rCAG hits. AID 652068. 4,300 tested, 94% active. d(CAG) DNA oligo TO-PRO-1 dye displacement, fluorescence. shares compounds with rCAG binder. inhibition, % at 3 µM;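 active = inhibition above its plate's cutoff, the mean test-well inhibition plus 3 SD, cut at about 4.8% in these data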;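 note: 0% = DNA dye mix with DMSO and 100% = 100 µM mitoxantrone; hits displace the dye from DNA and so lower well fluorescence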
Starred values were filed as active, the others as inactive. Rows were chosen to be rich in hits. Some 4.7% of all compounds tested hit in one or more screens of this group.

Results for Cc1ccc(C)c(NC(=S)N(Cc2ccc(Cl)cc2)Cc2ccc(C(=O)O)cc2)c1 ?
ADAM17 inh: -1.8; rCAG binder: 44.5*; MPTP block: -0.7; ADAM10 inh: -4.4; DSG3 Ab inh: 98.6; KLK7 zymogen act: -0.1; rCAG binder conf: 49.0*; DNA CAG counter: 14.4*

How did Fc1cccc2sc(Nc3nc4cc5c(cc4s3)OCO5)nc12 do in these assays?
ADAM17 inh: -86.0; rCAG binder: 67.3*; MPTP block: 7.7; ADAM10 inh: -204.3; DSG3 Ab inh: 96.9; KLK7 zymogen act: -6.3; rCAG binder conf: 54.4*; DNA CAG counter: 33.2*

What do the screens show for `COc1cc2c(C#N)c(N3CCCCC3)nc(N)c2c(N)n1`?
ADAM17 inh: -59.8; rCAG binder: 17.5; MPTP block: -5.9; ADAM10 inh: -189.0; DSG3 Ab inh: 111.8; KLK7 zymogen act: -2.8

Results for O=c1[nH]c(=O)n(Cc2ccccc2)c2nc(-c3ccco3)cc(C(F)(F)F)c12 ?
ADAM17 inh: -122.5; rCAG binder: 11.6; MPTP block: 5.2; ADAM10 inh: -360.8; DSG3 Ab inh: 95.9; KLK7 zymogen act: -6.0

Results for Cc1cc(C(=O)NNC(=S)NCc2ccco2)n(C)n1 ?
ADAM17 inh: 0.9; rCAG binder: -0.6; MPTP block: 0.1; ADAM10 inh: -9.6; KLK7 zymogen act: -0.2

How did CC1=CCC(C(=O)O)C(C(=O)Nc2ccc(-c3nc4ccc(C)cc4s3)cc2)C1 (centres undefined) do in these assays?
ADAM17 inh: inactive; rCAG binder: 66.8*; MPTP block: 1.6; ADAM10 inh: inactive; DSG3 Ab inh: 99.4; KLK7 zymogen act: -4.8; rCAG binder conf: 73.2*; DNA CAG counter: 35.8*

What do the screens show for `C/C(=N\Nc1cccc(C(=O)O)c1)c1ccc(Cl)s1`?
ADAM17 inh: -8.3; rCAG binder: 41.7*; MPTP block: -0.2; ADAM10 inh: -7.1; DSG3 Ab inh: 103.0; KLK7 zymogen act: 0.5; rCAG binder conf: 21.1; DNA CAG counter: 3.5

How did CC(=O)Nc1ccc(S(=O)(=O)/N=C2/NC(=O)/C(=C\c3ccco3)S2)cc1 do in these assays?
ADAM17 inh: -1.6; rCAG binder: 57.2*; MPTP block: 0.5; ADAM10 inh: -0.7; DSG3 Ab inh: 110.6; KLK7 zymogen act: -1.1; rCAG binder conf: 29.9; DNA CAG counter: 11.5*

How did CCOC(=O)N1CCN(C(=S)NC(=O)/C=C/c2ccc(C)cc2)CC1 do in these assays?
ADAM17 inh: -0.4; rCAG binder: -2.6; MPTP block: -0.3; ADAM10 inh: 8.6; KLK7 zymogen act: 0.0

Results for CCOC(=O)C1(Cc2ccccc2)CCN(Cc2ccc(C)cc2)CC1 ?
ADAM17 inh: 2.4; rCAG binder: -1.2; ADAM10 inh: 2.9; KLK7 zymogen act: 0.2

How did COC(=O)c1cc(NS(=O)(=O)c2ccc(N3CCCCCC3)c([N+](=O)[O-])c2)cc(C(=O)OC)c1 do in these assays?
ADAM17 inh: 4.1; rCAG binder: 38.8*; MPTP block: 1.3; ADAM10 inh: 1.3; DSG3 Ab inh: 104.4; KLK7 zymogen act: 0.1; rCAG binder conf: 60.1*; DNA CAG counter: 19.7*

Results for O=C(CCCN1C(=O)/C(=C\c2ccccc2)SC1=S)Nc1ccc(O)cc1C(=O)O ?
ADAM17 inh: -3.4; rCAG binder: 80.4*; MPTP block: -3.0; ADAM10 inh: -2.0; KLK7 zymogen act: 0.3; rCAG binder conf: 67.9*; DNA CAG counter: 32.3*

Results for COc1ccc(/C(C)=N/Nc2cccc(C(=O)O)c2)cc1OC ?
ADAM17 inh: -5.6; rCAG binder: 2.7; MPTP block: -0.3; ADAM10 inh: -6.0; DSG3 Ab inh: 101.6; KLK7 zymogen act: -0.2

Results for Nc1c(/C=C2\C=Nc3ccccc32)c(=O)nc2sc(CC(=O)N3CCOCC3)nn12 ?
ADAM17 inh: -2.9; rCAG binder: 47.6*; MPTP block: -2.2; ADAM10 inh: -3.1; DSG3 Ab inh: 97.8; KLK7 zymogen act: 1.2; rCAG binder conf: 31.3; DNA CAG counter: 8.7*

How did O=C(NCC(c1cccs1)N1CCOCC1)c1ccccc1NS(=O)(=O)c1ccc(Br)cc1 (centres undefined) do in these assays?
ADAM17 inh: 3.5; rCAG binder: 49.0*; MPTP block: 11.0; ADAM10 inh: -2.6; DSG3 Ab inh: 117.8; KLK7 zymogen act: 0.0; rCAG binder conf: 46.5*; DNA CAG counter: 14.7*

What do the screens show for `O=C(Nc1ccc(Br)cc1)OCCCN1CCC2(CCCCC2)C1=O`?
ADAM17 inh: 0.1; rCAG binder: 5.3; ADAM10 inh: -23.9; KLK7 zymogen act: 0.9

What do the screens show for `Cc1ccc(OCC(=O)NNC(=O)c2cc(S(=O)(=O)N(C)C)ccc2N2CCCC2)cc1`?
ADAM17 inh: 0.9; rCAG binder: 4.4; MPTP block: 2.0; ADAM10 inh: -13.4; DSG3 Ab inh: 105.3; KLK7 zymogen act: 0.8

Results for Cc1ccc(S(=O)(=O)/N=C2/NC(=O)/C(=C\c3ccccc3)S2)cc1 ?
ADAM17 inh: 2.1; rCAG binder: 82.6*; MPTP block: 29.9; ADAM10 inh: -1.9; DSG3 Ab inh: 102.3; KLK7 zymogen act: -0.1; rCAG binder conf: 76.5*; DNA CAG counter: 35.7*

How did COc1ccc(CNc2nc3ccccc3n2CCN2CCCCC2)cc1 do in these assays?
ADAM17 inh: -1.3; rCAG binder: -10.9; MPTP block: -1.4; ADAM10 inh: 0.4; DSG3 Ab inh: 120.8; KLK7 zymogen act: 0.3

How did COc1ccc(-c2cc(C(F)(F)F)n3nc(C(=O)NCCN4CCOCC4)cc3n2)cc1 do in these assays?
ADAM17 inh: -150.2; rCAG binder: -7.2; MPTP block: 0.5; ADAM10 inh: -423.6; DSG3 Ab inh: 96.1; KLK7 zymogen act: -11.5

How did Oc1ccc(C[C@H]2CN([C@@H](Cc3ccccc3)CN3CCCC3CN3C(=S)NC[C@@H]3Cc3ccccc3)C(=S)N2CC2CCCCC2)cc1 (some centres undefined) do in these assays?
ADAM17 inh: -0.3; rCAG binder: 16.1; MPTP block: 2.5; ADAM10 inh: 3.5; KLK7 zymogen act: -0.1

What do the screens show for `C[C@H](CO)N1C[C@H](C)[C@H](CN(C)C(=O)Nc2ccc(F)cc2)Oc2ncc(Br)cc2C1=O`?
ADAM17 inh: -3.9; rCAG binder: 3.4; ADAM10 inh: -1.8; KLK7 zymogen act: -0.3

Results for COc1cccc(NC(=O)Nc2nnc(Cc3ccccc3F)s2)c1 ?
ADAM17 inh: -2.2; rCAG binder: 39.6*; MPTP block: 14.6; ADAM10 inh: -3.9; DSG3 Ab inh: 92.0; KLK7 zymogen act: -0.5; rCAG binder conf: 22.3; DNA CAG counter: 14.3*

Results for O=[N+]([O-])c1cc([N+](=O)[O-])c(Oc2cccc3ccccc23)cc1NN1CCCCC1 ?
ADAM17 inh: -1.7; rCAG binder: 5.5; MPTP block: 7.2; ADAM10 inh: -13.5; DSG3 Ab inh: 96.1; KLK7 zymogen act: -1.4

Results for C=C(C)C(=O)Nc1ccc(OC(F)(F)C(F)F)c(NC(=O)C(=C)C)c1 ?
ADAM17 inh: -2.2; rCAG binder: 44.0*; MPTP block: 0.4; ADAM10 inh: 5.6; DSG3 Ab inh: 96.9; KLK7 zymogen act: 0.3; rCAG binder conf: -0.3; DNA CAG counter: -1.8
